Source: PubChem (National Center for Advancing Translational Sciences (NCATS))
G9a block: inhibitors of human histone lysine methyltransferase G9a; Q96KQ7; G9a H3K9 monomethylation, AlphaScreen, 2 h; Potency, µM (top dose mostly 102 µM), inactives show at the top dose activity, negative = inhibition, hits mostly inhibitors; actives 8.8% (n = 350,000); note: potency is the fitted concentration of half-maximal effect; nearly all actives have a fitted effect of over 75% in size
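Readings reflect AlphaScreen signal from monomethyl-H3K9 antibody detection. HMT at 20 nM; substrate b-H3K9 500 nM; cofactor SAM 20 uM; 2 h RT reaction; compounds tested as titrations in qHTS with 15 min preincubation.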
PLK1 PBD inh: blocks phosphopeptide binding to human PLK1 polo-box domain; actives 2.8% (n = 360,000); Plk1 PBD binding of FITC phosphopeptide, fluorescence polarization; P53350; Potency, µM, for the others: max response, negative = inhibition, usual class: inhibitors; note: potency is the fitted concentration of half-maximal effect; series mostly up to about 57 µM; nearly all actives have a fitted effect of over 65% in size
Target sequence (P53350 whole entry, looked up, the tested form may be a part): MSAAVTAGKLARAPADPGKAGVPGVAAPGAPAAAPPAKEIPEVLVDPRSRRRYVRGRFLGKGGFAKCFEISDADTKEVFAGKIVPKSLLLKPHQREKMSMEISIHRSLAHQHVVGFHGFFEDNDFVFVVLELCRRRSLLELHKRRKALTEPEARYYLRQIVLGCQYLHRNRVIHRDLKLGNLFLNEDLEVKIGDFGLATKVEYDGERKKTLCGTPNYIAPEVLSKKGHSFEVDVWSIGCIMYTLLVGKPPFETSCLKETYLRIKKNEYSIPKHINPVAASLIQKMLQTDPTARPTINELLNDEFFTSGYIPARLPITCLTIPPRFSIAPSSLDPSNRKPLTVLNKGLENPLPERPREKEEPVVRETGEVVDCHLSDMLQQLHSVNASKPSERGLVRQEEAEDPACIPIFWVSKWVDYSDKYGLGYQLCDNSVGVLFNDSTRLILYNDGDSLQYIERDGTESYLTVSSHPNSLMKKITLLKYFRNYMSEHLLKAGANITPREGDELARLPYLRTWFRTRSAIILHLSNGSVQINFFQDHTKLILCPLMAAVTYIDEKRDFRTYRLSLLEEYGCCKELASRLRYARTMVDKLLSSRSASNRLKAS
Sfp inh: inhibitors of Bacillus subtilis Sfp phosphopantetheinyl transferase. actives 3.5% (n = 310,000). AID 1490. Biochemical Sfp PPTase activity, qHTS. Potency, µM, for inactives: largest response in the series, negative = inhibition, most hits filed as inhibitors;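 note: the enzyme is Sfp with the accession as filed and its product quenches rhodamine fluorescence; potency is the fitted concentration of half-maximal effect; 0% = enzyme reaction without inhibitor and -100% = no enzyme wells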
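Buffer: 50 mM Hepes-Na pH 7.6, 10 mM MgCl2, 0.01% Nonidet P-40, 0.01% BSA. Enzyme 15 nM, pre-exposed to compound 15 min; substrates then added and fluorescence change tracked over 30 min.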
CCT chaperon mod: cytosolic chaperonin activity modulation. purified chaperonin ATPase assay, HTRF ADP detection, 30 min. activity change, % (test concentration not listed), hits read low. AID 651819. actives 0.3% (n = 360,000); in the data active = activity change below about -30%
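ATPase activity: ADP formed was measured by HTRF Transcreener (665/615 nm ratio) after 30 min at 37 deg C with 10 uM ATP. Compounds screened at one 76 uM concentration against 40 or 20 nM TRiC in Tris pH 7.4/KCl/MgCl2/DTT buffer.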
Mm-Cpn inhibitor: M. maripaludis TRiC chaperonin inhibition; purified Mm-Cpn ATPase, ADP Transcreener TR-FRET; Potency, µM (top dose mostly 76.9 µM), for the others: at the top dose activity, negative = inhibition, most hits filed as inhibitors; actives 0.031% (n = 330,000); AID 504842; note: potency is the fitted concentration of half-maximal effect; nearly all actives have a fitted effect of over 80% in size
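Inhibition of chaperonin ATP hydrolysis is measured as reduced ADP production, detected by competitive TR-FRET in which signal falls with ADP. Final enzyme 25 nM and ATP 10 uM, reacted 30 min at 37°C.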
VDR inh: vitamin D3 receptor (human) inhibition | P11473 | VDR-SRC2-3 peptide fluorescence polarization, 2 h | Potency, µM, for inactives: max response, negative = inhibition, most hits filed as inhibitors | actives 0.93% (n = 400,000) | AID 504847; note: potency is the fitted concentration of half-maximal effect
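Measured by FP: displacement of SRC2-3 coactivator peptide from VDR by library compounds, following a two-hour ambient incubation.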
Numbers without * were called inactive; ? = inconclusive; / = no result given; ! = not active in a repeat; [ ] = dose if it differs, or a comment. A selection: hits, their analogues and other compounds. The true share with any hit is near 10%. Unless noted, calls come from the whole dose curve; as a rule, active = well fitted curve in the direction sought with a large enough effect; inconclusive = small, poorly fitted or top-dose-only effect, or another doubt; inactive = no such curve, though single readings can be large; an effect the other way counts as inactive or inconclusive. Unless noted, % is set by controls: 0 for no effect and ±100 for the full control effect.

SMILES	G9a block	PLK1 PBD inh	Sfp inh	CCT chaperon mod	Mm-Cpn inhibitor	VDR inh
COc1cc(-c2nc(CN3CCCN(C(=O)c4ccco4)CC3)c(C)o2)ccc1F	-35.0%	29.9µM*	12.0%	-4.6	-0.7%	-12.1%
Nc1nonc1-c1nc2ccccc2n1CC(=O)N/N=C/c1ccc(-c2cccc(C(=O)O)c2)o1	7.94µM*	?	1µM*	-0.2	1.6%	10.2%
O=C(NC1CC(=O)N(c2ccc(Cl)cc2)C1)c1ccc2c(c1)OCO2 (configuration not stated)	9.9%[59 µM]	/	/	/	/	4.5%
Cc1cc(C(=O)NC(=S)Nc2ccccc2N2CCOCC2)ccc1[N+](=O)[O-]	35.5µM*	-4.9%	7.1%	-0.1	1.6%	1.6%
CCCn1c2ccccc2c2cnn(CC(=O)Nc3cc(OC)c(OC)c(OC)c3)c(=O)c21	-20.7%[59 µM]	/	/	/	/	-1.6%
CCOc1ccccc1-n1nnnc1SCC(=O)N1CCCC1=O	/	0.8%	/	-5.2	-1.9%	9.5%
CC(C)Sc1nnc(-c2c[nH]c3ccccc23)n1C	-4.8%	-4.5%	11.8%	-0.5	0.1%	6.0%
O=C(CSc1oc(-c2ccco2)nc1S(=O)(=O)c1ccc(Cl)cc1)Nc1ccc(F)cc1	?	/	/	/	/	-7.0%
O=C1/C(=C/Nc2ccc3c(c2)OCO3)CCc2ccccc21	1.78µM*	-18.0%	35.5µM*	2.3	-6.3%	-5.8%
COc1ccc(-c2noc(CSc3nc(-c4ccccc4)cc(=O)[nH]3)n2)cc1OC	-18.4%[12.7 µM]	-16.5%	35.5µM*	0.2	-0.8%	5.4%
Cc1ccc(-c2cn(-c3ccccc3F)c(=S)[nH]2)cc1	28.2µM*	?	0.5%	-0.7	0.5%	-13.9%
COC(=O)c1ccc(C(=O)O)nc1	/	-8.5%	79.4µM*	1.1	-16.7%	-6.2%
O=C(CC1CCCC1)Nc1cc(S(=O)(=O)N2CCOCC2)ccc1O	?	5.97µM*	/	-0.8	1.9%	?
CC(=O)c1ccc(NC(=O)C(C)Sc2n[nH]c(-c3cccnc3)n2)cc1 (configuration not stated)	2.2%	-5.0%	-12.4%	-2.4	1.3%	-27.2%
CCC12CC3CC(C1)CC(C(=O)NNC(N)=O)(C3)C2	/	-0.7%	9.4%	-0.9	1.1%	0.9%
CC(C)CNC(=O)C(=O)NNC(=O)C1CCCCC1	20µM*	-7.9%	-19.9%	0.3	0.8%	-1.5%
COc1cccc([C@@H]2Oc3ccc(Br)cc3C(=O)[C@H]2O)c1	/	/	4.7%	/	/	/
CCCn1c(=O)c2sccc2n2c(CCCC(=O)NCCc3ccc(Cl)cc3)nnc12	-22.7%[59 µM]	/	/	/	/	-0.4%
Cn1cc(Br)c(C(=O)NC(=S)N2CCN(c3ccccn3)CC2)n1	39.8µM*	-8.2%	?	-1.8	1.1%	-18.4%
CCCCNC(=O)c1ccc2c(=O)n(CCCOCC)c(=S)[nH]c2c1	-39.7%	-9.1%	0.4%	-0.6	1.4%	9.1%
Cc1noc(-c2ccc(NC(C)c3ccccc3)c([N+](=O)[O-])c2)n1 (configuration not stated)	-34.5%[59 µM]	/	/	/	/	10.7%
CCOC(=O)c1sc(=S)n(-c2ccc3c(c2)OCO3)c1N	0.5%[0.501 µM]	13.4µM*	28.2µM*	-0.4	1.1%	?
CN(C)/N=C/C=C1\CCC/C(=C/c2cccs2)C1=O	-35.4%	3.8%	20.2%	1.8	-2.0%	?
C=CCOc1c(Br)cc(/C=C2/NC(=S)N(C(C)=O)C2=O)cc1OC	-0.8%[59 µM]	-16.9%	?	-3.5	1.0%	?
Cc1ccc(C)c(OCCCC(=O)Nc2ccccc2C(N)=O)c1	50.1µM*	-10.5%	28.0%	-0.9	-12.0%	-14.6%
SMILES	G9a block	PLK1 PBD inh	Sfp inh	CCT chaperon mod	Mm-Cpn inhibitor	VDR inh
CC(=O)c1ccc(NC(=O)c2cccc(NC(=O)N3CCSc4ncccc43)c2)cc1	?	/	/	/	/	-0.4%
Cc1ccc([C@H]2Nc3ccc(S(=O)(=O)Nc4cccc(Cl)c4C)cc3[C@H]3C=CC[C@H]32)cc1	14.1µM*	/	/	/	/	-6.0%
Cc1cccc(NS(=O)(=O)c2nnc(NC(=O)c3ccc(C)c(C)c3)s2)c1	?	-6.4%	30.8%	-2.3	-4.3%	-11.3%
CC(C)OC(=O)CSc1nc(N)c(C#N)cc1C#N	28.5%[12.7 µM]	-5.8%	26.4%	-2.5	?	10.6%
CN(C)S(=O)(=O)c1ccc(=S)[nH]c1	1.41µM*	23.8µM*	?	0.9	-1.5%	-8.1%
CCOc1cc(C2C(C(=O)OC)=C(C)NC3=C2C(=O)c2ccccc23)c(Br)cc1O (configuration not stated)	15.8µM*	/	/	/	/	-8.5%
CCCCCc1ccc(OCCCC[n+]2ccccc2)c(CCCCC)c1	?	-8.8%	35.5µM*	0.2	1.7%	18.5%
COc1ccc([N+](=O)[O-])cc1/C=N/NC(=O)/C(=C\c1cccs1)NC(=O)c1ccccc1	89.1µM*	-7.3%	4.4%	-1.2	0.9%	-4.9%
Cc1cc(C)c2sc(N3CCN(C(=O)c4ccc(N(C)C)cc4)CC3)nc2c1	22.4µM*	/	/	/	/	6.6%
O=C(OCc1cc(=O)n2nc(C3CC3)sc2n1)c1cccc(NC(=O)c2ccccc2Cl)c1	10.3%[59 µM]	/	/	/	/	-1.7%
Cn1c(=O)oc2cc(S(=O)(=O)CCC(=O)NCCc3ccccc3)ccc21	10.5%[0.0925 µM]	-11.5%	3.7%	-64.9*	-3.8%	4.4%
Cc1ccc(S(=O)(=O)c2nnn3c2nc(N2CCN(c4ccccc4F)CC2)c2ccccc23)cc1C	8.0%[59 µM]	/	/	/	/	1.6%
CCCN[C@H]1CCc2nc(N)sc2C1	-27.6%[12.7 µM]	-7.2%	0.2%	0.6	/	-20.6%
CCN(CC)CCOCCOC(=O)C(CC)(CC)c1ccccc1 (tested in a mixture with another compound)	-0.6%[59 µM]	/	-2.4%	/	/	-0.4%
O=[N+]([O-])c1cccc(NNS(=O)(=O)c2ccccc2F)c1	1.12µM*	21.2µM*	?	-1.8	-1.0%	?
CCOC(=O)c1c(C)[nH]c(C(=O)/C(C#N)=C/c2ccc(OCC)cc2)c1C	-44.0%[59 µM]	-23.4%	-13.1%	-118.8*	-0.5%	-26.2%
COc1cccc([C@@H]2Oc3ccc(OC)cc3C(=O)[C@H]2O)c1	79.4µM*	-7.4%	-9.7%	-0.3	0.1%	-24.8%
